Test results reported in PubChem BioAssay AID588397 (National Center for Advancing Translational Sciences (NCATS), 2011).
The campaign covered roughly 1,300 compounds. About 1,000 (77%) were called active. Not shown: some 7% with an inconclusive outcome. The set was probably picked from earlier hits. Some of the results follow. Values without a mark were called inactive. Calls come from the whole dose curve; as a rule, active = well fitted inhibition curve with a large enough effect; inconclusive = small, poorly fitted or top-dose-only effect; inactive = no such curve, though single readings can be large or run the other way.

Experiment: qHTS of small molecules that selectively kill Giardia lamblia: Hit Validation.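 Note: viability measured as ATP content by luminescence so killing lowers signal; trophozoites exposed to compounds for 48 h anaerobically at 37 °C; nearly all actives have a fitted effect of over 65% in size.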
Conditions: Giardia lamblia trophozoite viability, dose-response; series mostly up to 38.3 µM; activity change, negative = killing: at the top concentration
In short: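 Viability, read as ATP luminescence: trophozoites at 100 cells/well, compound added, 48 hrs anaerobic at 37 deg C, then 15-30 min room-temperature development before reading.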
% is set by controls: 0 for no effect and ±100 for the full control effect; potency is the fitted concentration of half-maximal effect.

Structure (SMILES) | activity change, negative = killing | Potency
O=c1sc(N2CCN(c3ccc(F)cc3)CC2)nc2ccsc12 | -23.9% | 
Cc1cc(N2CCN(C)CC2)nc2ccc(NC(=S)N3CCN(c4ccc(Cl)cc4)CC3)cc12 |  | 1.16 µM (active)
NC(=O)CCCn1c(C(=O)c2cc(Cl)c(N)c(Cl)c2)c2ccc([N+](=O)[O-])cc2[n+]1[O-] |  | 5.16 µM (active)
O=[N+]([O-])c1ccc(CN2CCN(c3ccccc3Cl)CC2)o1 |  | 0.65 µM (active)
COc1cc2nc(N3CCN(c4cc(C)ccc4C)CC3)nc(N)c2cc1OC |  | 4.1 µM (active)
Cc1cc(C)cc(N=c2c([N+](=O)[O-])nn(-c3ccc(Cl)cc3)n2O)c1 |  | 1.3 µM (active)
O=C(O)c1cccc(NC(=S)NC(NC(=O)c2ccccc2[N+](=O)[O-])C(Cl)(Cl)Cl)c1 (stereo not given) | -9.8% | 
O=C(COc1cccnc1[N+](=O)[O-])Nc1cc(Cl)ccc1Cl |  | 4.6 µM (active)
O=[N+]([O-])c1cc(S(=O)(=O)N2CCCC2)ccc1N/N=C/c1ccncc1 |  | 2.31 µM (active)
COC(=O)c1ccc(Nc2ccc3nonc3c2[N+](=O)[O-])cc1 |  | 2.05 µM (active)
CCc1nn2c(=O)c(S(=O)(=O)Nc3ccc(Cl)cc3)c(C)nc2s1 | -12.1% | 
O=[N+]([O-])c1ccc(-c2nc(C(Cl)Cl)c3ccccc3n2)cc1 |  | 1.3 µM (active)
Cc1ccccc1-c1nc2c(=O)n(C)c(=O)nc-2n(C)n1 |  | 0.115 µM (active)
CC(=O)c1ccc(NC(=O)COC(=O)c2ccccc2N=Nc2ccc(N(C)C)cc2)cc1 |  | 3.26 µM (active)
CCN1C(=O)[C@H]2[C@H]3CN=C(SCc4ccccc4)N3[C@@](Cc3ccccc3)(C(=O)OC)[C@H]2C1=O | 13.6% | 
Nc1nonc1OCCN1CCN(c2ccc([N+](=O)[O-])c3cccnc23)CC1 |  | 1.83 µM (active)
O=C(/C=C/c1ccc([N+](=O)[O-])s1)N1CCCCC1 |  | 1.45 µM (active)
CN(C)c1ccc(/C=C/c2ccc3cc(N)ccc3n2)cc1 |  | 0.183 µM (active)
NCCCn1c(C(=O)c2cc(Cl)c(N)c(Cl)c2)c2ccc(C(F)(F)F)cc2[n+]1[O-] |  | 1.45 µM (active)
Cc1ccc(-c2nnc(NC(=O)c3ccc([N+](=O)[O-])o3)o2)c(C)c1 |  | 0.41 µM (active)
CC(=O)c1ccc(NC(=O)CSc2ccsc2[N+](=O)[O-])cc1 |  | 0.918 µM (active)
COc1ccccc1CN=c1c([N+](=O)[O-])nn(-c2ccc3c(c2)OCCO3)n1O |  | 4.6 µM (active)
CC(OC(=O)c1ccc(Cl)nc1)C(=O)NC1CCCC1 (stereo not given) | -9.62% | 
O=C(Nc1ncc([N+](=O)[O-])s1)c1ccc2c(c1)OCO2 |  | 0.259 µM (active)
CC(=O)OCON[N+]([O-])=NC(C)C |  | 0.918 µM (active)
Cc1cccc(N2CCN(C(=S)Nc3ccc4nc(N5CCN(C)CC5)cc(C)c4c3)CC2C)c1 (stereo not given) |  | 4.1 µM (active)
CN(C(=O)CN1CCN(c2ccc([N+](=O)[O-])cn2)CC1)c1ccccc1 |  | 4.1 µM (active)
CC(C)C(=O)N1CCN(c2ccc(NC(=O)c3ccc([N+](=O)[O-])o3)cc2Cl)CC1 |  | 1.03 µM (active)
Cc1ccc(S(=O)(=O)N2CCN(C(=O)COc3ccc(C)nc3[N+](=O)[O-])CC2)c(C)c1 |  | 4.1 µM (active)
CCn1nnc(NC(=O)c2ccc(C(C)(C)C)cc2)n1 |  | 7.29 µM (active)
